# Measured values taken from PubChem BioAssay (NCATS).
# Where “and” joins values, the source holds several entries; their conditions need not be identical. Identical values can stand only once. Records with an inconclusive call do not appear. The source holds several records for some structures; these can differ, active in one and inactive in another. Calls of active or inactive are those of the source. Calls follow the shape of the dose curve; as a rule, active = well fitted activation curve with a large enough effect; inconclusive = small, poorly fitted or top-dose-only effect; inactive = no such curve, though single readings can be large or run the other way.
# Molecular target: Cellular tumor antigen p53 (Homo sapiens) (UniProt P04637)
# Test: Primary qHTS for small molecule compounds that upregulate eGFP-tagged delta133p53alpha (in N-terminal) cells. (AID 2060322); also: nearly all actives have a fitted effect of over 75% in size;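 as to activation: cells pre-induced with doxycycline then dosed without doxycycline; series mostly up to about 56 µM; 0% = DMSO vehicle and 100% = reference activator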
# Conditions: NCI-H358 eGFP-delta133p53alpha fluorescence, 24 h; activation: active compounds read high
# Source text: Assay Development and Screening Technology
# National Center for Advancing Translational Sciences (NCATS),
# National Institute of Health (NIH), Rockville, Maryland
# Cellular senescence (CS) is one of the hallmarks of aging and age-related diseases. Senescent cells are characterized by an irreversible growth arrest, an increase in senescence-associated beta-galactosidase (SA-beta-gal) activity and p16INK4a expression, an activation of the DNA damage response pathways, and the emergence of a senescence-associated secretory phenotype (SASP).
# Delta133p53alpha, a human/primate-specific p53 protein isoform, delays or inhibits the induction of CS and SASP in various types of human cells, including progeria-derived fibroblasts, primary normal astrocytes, and CD8+ T lymphocytes. Induction of delta133p53alpha with small molecule compounds may provide therapeutic opportunities for inhibition of senescence/SASP-associated pathologies in progeria syndromes, astrocyte-mediated neuroprotection in neurodegenerative diseases, and possibly prevention and treatment of a wider range of senescence- and aging-associated diseases.
# Here we report the development and validation of a cell-based quantitative high throughput screening (qHTS) assay in 1,536-well format. This qHTS assay uses the NCI-H358 cell line with doxycycline-inducible expression of enhanced green fluorescent protein (eGFP)-tagged delta133p53alpha, which allows efficient and highly quantitative measurement of the protein levels.
# PROTOCOL TABLE (as described by Inglese J, Shamu CE and Guy RK. 2007)
# SEQUENCE No. (e.g., 1, 2, 3, etc.); […] (e.g., Cells, Incubation, Reagent, etc.); VALUE; DESCRIPTION.
# 1; Cells; 4uL; 800 doxycycline treated cells / well in doxycycline-free media, 1536-well black, clear-bottom low base Aurora microplates.
# 2; Compounds; 23 nL; Kalypsis pin tool (Wako) equipped with 1536-well pin heads, 5-azacytidine positive control.
# 3; Incubation; 24 hr; 37C, 5% CO2; 95% relative humidity.
# 4; Aspiration; 1x; BioTek EL406 washer dispenser (Agilent).
# 5; Fixing; 3.5% paraformaldehyde, BioTek EL406 washer dispenser (Agilent).
# 6; Washing; 1x PBS; BioTek EL406 washer dispenser (Agilent).
# 7; Nuclei staining; 1:1000 dilution of Hoechst 33342 (Thermofisher), BioTek EL406 washer dispenser (Agilent).
# 8; Incubation; 20 min; in the dark at room temperature.
# 9; Washing; 2x, 1x PBS (ThermoFisher), BioTek EL406 washer dispenser (Agilent).
# 10; Reagent; 10 uL; 1x PBS per well, sealed with clear adhesive tape.
# NOTES (numbers refer to sequence numbers above).
# 1. NCI-H358 cells expressing eGFP-tagged delta133p53alpha were grown in T75 culture flasks and treated with doxycycline for 24h, at 10 ng/ml for eGFP-D133p53a cells (N-terminal cell) and 100 ng/ml for D133p53a-eGFP cells (C-terminal cells). Cells were trypsinized, counted using a Counted 3 Automated Cell Counter (Thermo Fisher), and diluted to a concentration of 200,000 cells/ml. A Multidrop Combi Reagent Dispenser (ThermoFisher) was used to dispense 800 cells/well in […] of doxycycline-free media, into 1536-well black/clear bottom low base plates (AuroraMicroplates).
# 2. After plating cells, 23 nl of compound library, DMSO vehicle control or positive control (5-azacytidine) were transferred by Pin Tool (Wako). The plate map layout was the same for each plate: (column 1) non-doxycycline treated cells + DMSO vehicle control; (column 2) doxycycline treated cells + DMSO vehicle control baseline; (column 3) doxycycline treated cells + positive control 57.5 uM final concentration 5-azacytidine; (column 4) doxycycline treated cells + serial dilution of 5-azacytidine, 16-point 1:2 titration spanning 1.8 nM to […] final concentration; (columns 5-48) doxycycline treated cells + titration of library compounds.
# 3. Cells were incubated at 37 °C, 5 % CO2, 95% RH with breathable metal lid for 24h.
# 4-10. […] After two washes, 10 ul of 1X PBS (Thermo Fisher) was dispensed to each well. Clear adhesive plate seals (VWR) were applied and plates stored at 4 °C.
# 11. […]
# Potency is read from the fitted curve at half-maximal effect.
# Chain of Cellular tumor antigen p53 (Homo sapiens) (P04637 whole entry, looked up): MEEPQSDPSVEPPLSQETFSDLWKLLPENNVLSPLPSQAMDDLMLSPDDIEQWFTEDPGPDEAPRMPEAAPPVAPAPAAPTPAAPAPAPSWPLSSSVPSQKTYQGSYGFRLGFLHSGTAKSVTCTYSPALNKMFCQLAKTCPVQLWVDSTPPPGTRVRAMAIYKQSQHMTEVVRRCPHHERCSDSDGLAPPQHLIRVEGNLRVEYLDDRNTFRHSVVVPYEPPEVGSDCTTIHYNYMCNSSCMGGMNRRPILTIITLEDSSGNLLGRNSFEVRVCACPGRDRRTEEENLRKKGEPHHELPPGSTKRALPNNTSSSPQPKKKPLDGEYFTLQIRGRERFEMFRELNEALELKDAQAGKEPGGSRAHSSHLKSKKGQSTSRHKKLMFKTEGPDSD
Compound,activation,Potency
Cc1cn(CCN2CCN(c3ccccc3-c3cc(C#N)cc(C(=O)NCCCN4CCCC4)c3)CC2)c2ccccc12,15.8% (inactive),
CCN=C1N[C@@H]2[C@@H](O)[C@H](O)[C@@H](CO)O[C@@H]2S1,1.43% (inactive),
O=C(Nc1cc(-c2ccccc2)nn1-c1ccccc1F)c1ccc([N+](=O)[O-])cc1,-5.73% (inactive),
NC(=O)CNCCC(c1ccccc1)c1ccccc1,-18.2% (inactive),
CCCCN1CCCC[C@H]1C(=O)Nc1c(C)cccc1C,-18.6% (inactive) and -5.25% (inactive),
O=c1[nH]nc(Sc2ncc([N+](=O)[O-])s2)n1-c1ccc2c(c1)OCCO2,-12.9% (inactive),
N[C@H](C(=O)O)[C@@H](O)c1ccc(O)c(O)c1,5.02% (inactive),
O=C(N[C@@H]1CC[C@@H](c2cccc(F)c2F)CN(CC(F)(F)F)C1=O)N1CCC(n2c(=O)[nH]c3ncccc32)CC1,-0.477% (inactive),
COc1ccc(Cl)c(Nc2ncnc3cc(OCC4CCN(C)CC4)c(OC)cc23)c1,,6.01 µM (active)
CC(=O)Oc1cccc(O)c1,18.6% (inactive),
C/C1=C\[C@@H](C)C[C@@H](C)[C@@H](Cc2cnco2)OC(=O)/C(C)=C/[C@@H](C)C[C@@H](C)[C@@H](Cc2cnco2)OC1=O,0% (inactive),
CN(C)c1ccc(/C=C2\C(=O)Nc3ccccc32)cc1,-19.4% (inactive),43.2 µM (active)
CC#CCOC(=O)c1c(C)nc2sc3c(c2c1N)CCC(O)C3 (stereo not given),-13.8% (inactive),
Cc1cc(OCc2nc(-c3ccccc3Cl)cs2)ccc1OCC(=O)O,-1.91% (inactive),
C=C1C(=O)O[C@@H]2[C@H]1CCC(C)=C1CCC(=O)O[C@]12C,,12 µM (active)
O=C(OCCN1CCOCC1)c1cccnc1Nc1cccc(C(F)(F)F)c1,-7.34% (inactive),
O=C(NCCCN1CCC2(CC1)OCc1ccccc12)[C@H]1CCCN1Cc1ccccc1,0.477% (inactive),
CC=CC1=C(C(=O)O)N2C(=O)[C@H](NC(=O)[C@H](N)c3ccc(O)cc3)[C@@H]2SC1,11.1% (inactive),
Cc1nc(N)sc1-c1ccnc(Nc2ccc(N3CCOCC3)cc2)n1,-1.52% (inactive),26.9 µM (active)

Compound,activation,Potency
Cc1ccc2c(c1)C=Cc1cc(C)ccc1C2c1cn(Cc2ccc(C(=O)Nc3nn[nH]n3)o2)c(=O)[nH]c1=S,-8.33% (inactive),
OC(c1ccc(-c2ccc(CN3CCN(Cc4ccncc4)CC3)cc2)c(F)c1)(C(F)(F)F)C(F)(F)F,-11% (inactive),
CC(C)(C)C(=O)NCCCC(=O)O,-17.6% (inactive),
CC(C)CC(=O)OC1OC=C(CO[C@@H]2O[C@H](CO)[C@@H](O)[C@H](O)[C@H]2O)C2CC(O)C(O)(CO)C12 (stereo not given in full),15.2% (inactive),
CC(C)(C)c1[nH]cnc1C=c1[nH]c(=O)c(=Cc2ccccc2)[nH]c1=O,-1.26% (inactive),
O=C1Cc2cc(Cl)ccc2N1,5.08% (inactive),
O=C(Nc1ccc(Oc2ccnc3[nH]ccc23)c(F)c1)c1cccn(-c2ccc(F)cc2)c1=O,-27.3% (inactive) and -22.3% (inactive),
CC(=O)OC(C)(C)/C=C/C(=O)[C@](C)(O)C1[C@H](O)C[C@@]2(C)[C@@H]3CC=C4[C@@H](C[C@H](O[C@@H]5O[C@H](CO)[C@@H](O)[C@H](O)[C@H]5O)C(=O)C4(C)C)[C@]3(C)C(=O)C[C@]12C (stereo not given in full),-10.7% (inactive),
CN(NC(=O)CC(=O)NN(C)C(=S)c1ccccc1)C(=S)c1ccccc1,,0.861 µM (active)
C[C@@H]1O[C@@H](O[C@H]2[C@H](OC(=O)[C@]34CCC(C)(C)C[C@H]3C3=CCC5[C@@]6(C)CC[C@H](O[C@@H]7O[C@H](C(=O)O)[C@@H](O)[C@H](O)[C@H]7O[C@@H]7O[C@H](CO)[C@H](O)[C@H](O)[C@H]7O)[C@@](C)(C=O)C6CC[C@@]5(C)[C@]3(C)C[C@H]4O)O[C@H](C)[C@H](O[C@@H]3O[C@H](C)[C@H](O)[C@H](O)[C@H]3O)[C@@H]2O)[C@H](O)[C@H](O)[C@H]1O[C@@H]1OC[C@@H](O)[C@H](O[C@@H]2O[C@H](CO)[C@@H](O)[C@H](O)[C@H]2O)[C@H]1O (stereo not given in full),-6.87% (inactive),
CCc1cc2c(cc1N1CCC(N3CCOCC3)CC1)C(C)(C)c1[nH]c3cc(C#N)ccc3c1C2=O,46.2% (inactive),
O=C(NCCCNc1nc(Nc2cccc(NC(=O)N3CCCC3)c2)ncc1I)c1cccs1,9.72% (inactive),
COC(=O)CC1CC(c2ccc(O)cc2)=NO1 (stereo not given),-0.955% (inactive),
COc1cc2c(Oc3ccc4[nH]c(C)cc4c3F)ncnc2cc1OCCCN1CCCC1,,24.3 µM (active) and 23.9 µM (active)
c1ccc(OCc2ccc(CCCN3CCOCC3)cc2)cc1,-7.53% (inactive),
CC(NC(=O)C(O)C(C)C)C(=O)NC1C(=O)N(C)CCc2ccccc21 (stereo not given),2.39% (inactive),
CC1CCC23COC(=O)C2=CC(O)CC3C1(C)CCC1=CC(=O)OC1O (stereo not given),0.763% (inactive),
O=C(O)CCC(=O)c1ccc(-c2ccccc2)cc1,-11.9% (inactive),
CCc1cccc2c3c([nH]c12)[C@@](CC)(CC(=O)O)OCC3,-4.77% (inactive),
